High-throughput results as filed in PubChem BioAssay.
TEAD-YAP inh: TEAD-YAP interaction inhibition, primary screen, TEAD-YAP interaction inhibitor project, luminescence, HEK-TIYL cells | TEAD-Gal4/YAP UAS-luciferase luminescence | inhibition, % at 9.12 µM | hit rate 1.4% among 640,000; in the data active = inhibition above about 32%
GPR151 activ: activators of human GPR151, primary screen, cell-based, PathHunter beta-arrestin, luminescence. PathHunter beta-arrestin GPR151 cells. activation, % at 11.2 µM. hit rate 1% among 650,000; in the data active = activation above about 4.9%
Target sequence (Q8TDV0 whole entry, looked up): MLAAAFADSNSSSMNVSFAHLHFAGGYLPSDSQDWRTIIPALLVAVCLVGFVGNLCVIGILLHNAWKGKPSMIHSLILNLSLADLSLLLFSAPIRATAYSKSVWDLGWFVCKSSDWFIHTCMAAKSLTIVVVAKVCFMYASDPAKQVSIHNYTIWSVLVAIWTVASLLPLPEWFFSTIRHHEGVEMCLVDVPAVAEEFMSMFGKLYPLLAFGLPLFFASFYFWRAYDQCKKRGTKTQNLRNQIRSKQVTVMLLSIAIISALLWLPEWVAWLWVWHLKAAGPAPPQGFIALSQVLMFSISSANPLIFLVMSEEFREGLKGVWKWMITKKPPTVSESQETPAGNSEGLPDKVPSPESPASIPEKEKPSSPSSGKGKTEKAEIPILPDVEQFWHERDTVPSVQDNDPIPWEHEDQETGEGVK
MITF inh: MITF inhibitors, primary screen, biochemical, AlphaScreen, human | AlphaScreen MITF homodimerization, bead proximity signal | Microphthalmia-associated transcription factor (Homo sapiens), O75030 | inhibition, % at 2.6 µM | hit rate 0.91% among 650,000; in the data active = inhibition above about 50%
FBW7 activator: FBW7 E3 ligase activators, primary screen, biochemical, AlphaScreen, human. F-box/WD repeat-containing protein 7 (Homo sapiens), Q969H0. AlphaScreen FBW7–phospho-cyclin E peptide binding, activator screen. normalized activity (activation), % at 26.1 µM. hit rate 0.13% among 650,000; in the data active = normalized activity above about 1.9%;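 note: purified mutant Fbw7 with reduced substrate affinity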
A number is an active result; n = inactive. An excerpt weighted towards active compounds, which were near 3.5% of everything screened.

SMILES	TEAD-YAP inh	GPR151 activ	MITF inh	FBW7 activator
CC(C)(C)NC(=O)Cn1c(SCC(N)=O)nc2ccccc21	n	n	n	2.0
O=C(Nc1cccc(C(F)(F)F)c1)c1ccc(Cl)c([N+](=O)[O-])c1	62	n	n	n
COc1ccc(/C=C(/NC(=O)c2ccc(Br)cc2)C(=O)NCC(=O)O)cc1	n	n	n	n
CCOC(=O)c1[nH]ncc1CN1CCN(Cc2ccc(OC)cc2F)C(CCO)C1 (centres undefined)	n	n	n	n
COc1ccc2nc(NC(=S)NC(=O)c3ccc(S(=O)(=O)N4CCCC4)cc3)sc2c1	n	n	n	n
c1ccc(-c2cc(NC3CC3)nc(-c3ccccn3)n2)cc1	92	n	n	n
COc1cccc2c(C)cc(N3CCN(C)CC3)nc12	n	n	n	1.9
CC[n+]1c(/C=C2\Sc3oc4ccccc4c3N2C)ccc2cc(C)ccc21	43.7	n	n	n
CCCCOc1ccc(C(=O)Nc2ccc3nc(SC(C)C(=O)Nc4c(C)cc(C)cc4C)sc3c2)cc1 (centres undefined)	n	n	n	n
COc1cc2nc(NCCCN3CCCCC3)n3nc(-c4cccnc4)nc3c2cc1OC	37.4	n	n	n
Cc1ccc(NC(=O)c2c(NC(=O)c3ccc(Br)cc3)sc3c2CCCC3)c(C)c1	n	n	n	2.1
O=C(COc1cccc(-c2nc(Nc3ccc4[nH]ncc4c3)c3ccccc3n2)c1)Nc1cccnc1	37	n	n	n
O=C1c2ccccc2-c2onc3c(N4CCCCCC4)cc(NCCO)c1c23	37	n	n	n
CN(C)C(=O)CSc1nnc(-c2cccc(F)c2)n1-c1ccccc1	n	n	n	n
CCS(=O)(=O)c1ncc(Cl)c(C(=O)Nc2cccc(Cl)c2)n1	95.2	n	n	n
COc1ccc(CCNc2nc(Nc3ccc(N4CCOCC4)cc3)nc3nc[nH]c23)cc1	49	n	n	n
O=[N+]([O-])c1cccc(CN2CCCCCC2)c1	n	n	n	n
CCOC(=O)c1ccc2c(c1)C1C=CCC1C(c1ccc(C(=O)O)cc1)N2 (centres undefined)	n	n	68.0	n
N#Cc1ccccc1NC(=O)c1cc(Br)ccc1Cl	n	n	n	n
Cc1ccc(C(=O)/C=C/c2ccc(Br)cc2)o1	n	n	n	n
O=C(Nc1cccs1)N1CCC(Cn2cnc3ccccc32)CC1	n	n	n	n
OC1CCN(Cc2ccccc2Cl)CC1	n	n	n	n
COC(=O)C1=C(C)NC2=C(C(=O)CC(c3ccc(OC)cc3)C2)C1c1ccc(OC)c(Br)c1 (centres undefined)	n	n	n	n
COC1CC2CCC(C)C(O)(O2)C(=O)C(=O)N2CCCCC2C(=O)OC(C(C)CC2CCC(O)C(OC)C2)CC(=O)C(C)/C=C(\C)C(O)C(OC)C(=O)C(C)CC(C)/C=C/C=C/C=C/1C (centres undefined)	n	n	n	n
Cc1nc(C)c(CN2CCC(C(=O)Nc3ccc(Oc4cccnc4)cc3)CC2)nc1C	n	n	n	n
SMILES	TEAD-YAP inh	GPR151 activ	MITF inh	FBW7 activator
Cc1sc(NC(=O)CSc2nnnn2-c2ccccc2)nc1-c1ccccc1	n	n	n	n
COc1ccccc1NC(=O)c1csc(-n2cccc2)n1	n	n	n	n
Cc1cc(C)nc(N/N=C/c2cc(Cl)cc([N+](=O)[O-])c2O)n1	n	n	n	n
O=Cc1ccc(OCc2cccc(C(=O)O)c2)c(Cl)c1	88	n	n	n
Cc1cc([N+](=O)[O-])nn1CC(=O)Nc1cccc(F)c1C#N	36	n	n	n
Cn1c(C(=O)NCCc2ccccc2)cc2sccc21	41	n	n	n
OCc1ccc(-c2cnc3ccc(NCc4cccs4)nn23)cc1	35	n	n	n
COc1ccc(CCNc2nc(Nc3ccncc3)nc3nc[nH]c23)cc1	44	n	n	n
CN1C(=O)C2(c3ccccc31)C(C(=O)NCc1ccc3c(c1)OCO3)CC1CCCN12 (centres undefined)	n	n	n	n
CCN1/C(=C/c2ccc3cc(C)ccc3[n+]2C)C=Cc2cc(C)ccc21	83	n	n	n
Cc1ccc(Nc2nc(-c3c(C)nc4ncccn34)cs2)c(C)c1	52	n	n	n
COc1cc(CNc2ccc3c(c2)ncn3C)cc(OC)c1OC	63	n	n	n
Cc1cncc2cccc(NC3CCN(C(=O)C(N)c4ccc(Cl)cc4)CC3)c12 (centres undefined)	n	n	n	n
C/C(CC(=O)NCc1ccco1)=N\NC(=O)c1ccccc1	n	n	n	n
O=C(C1CC1)N1CCN(c2cccc(Cl)c2)CC1	n	n	n	n
CCC(C)NC(=O)CSc1nc2ccccc2c(=O)n1CCCN1CCCCC1CC (centres undefined)	n	n	n	n
Cc1ccc(N(C(C)C(=O)Nc2ccc(F)cc2)S(C)(=O)=O)cc1C (centres undefined)	n	n	n	n
O=C(O)C1Nc2c(F)cccc2C2C=CCC12 (centres undefined)	n	n	78	n
CCCS(=O)(=O)c1ncc(Cl)c(C(=O)Nc2ccc(OC)cc2)n1	33.7	n	n	n
COc1ccccc1NC(=O)C1CC12CCN(Cc1cccnc1)CC2 (centres undefined)	n	n	n	n
CC1CN(Cc2ccc3c(c2)OCO3)Cc2ccccc2O1 (centres undefined)	n	n	n	n
COc1cc(/C=N/NC(=O)CC2C(=O)NN=C2C)cc(OC)c1OC(C)=O (centres undefined)	n	n	n	n
Cc1c(Cl)cccc1NC(=O)CC(C)S(=O)(=O)c1ccc2c(c1)SCC(=O)N2 (centres undefined)	n	n	n	n
C[C@H]1NC(=O)[C@H]2CN(C(=O)Oc3ccccc3)CCN2C1=O	n	n	n	n
Fc1ccc(Nc2nc3nonc3n3nnnc23)cc1	45.6	n	n	n
SMILES	TEAD-YAP inh	GPR151 activ	MITF inh	FBW7 activator
C/C(=N\O)c1oc2ccc3c(C)cc(=O)oc3c2c1C	n	n	n	n
CC(=O)Nc1cccc(NC(=O)c2cc3ccccc3oc2=O)c1	46	n	n	n
COc1cc(C(=O)N/N=C(\C)Cc2ccccc2)cc(OC)c1OC	58	n	n	n
CCOC(=O)c1nn(-c2ccc(OC)cc2)c(=O)c2c(NC(=O)C(C)(C)C)scc12	n	n	n	n
O=C(O)C1Nc2c(O)ccc(Br)c2C2C=CCC12 (centres undefined)	n	n	86	n
Cc1cccc(C(=O)Nc2sc3c(c2C(N)=O)CCCC3)c1	52	n	n	n
COc1ccc(-c2nc(NCCCN3CCCC3=O)c3ncn(-c4ccsc4)c3n2)cn1	49	n	n	n
CCSC1(SCC)N=C(N)C2(C#N)C(c3ccc(NC(C)=O)cc3)C12C#N (centres undefined)	n	n	n	n
c1ccc(-c2[nH]c3ccccc3c2C(c2ccccn2)N2CCCC2)cc1 (centres undefined)	n	n	n	n
O=C(N1CCOCC1)C1(c2ccccc2)CCOCC1	n	n	n	n
Cn1/c(=N\N=C/c2ccc(O)cc2)sc2ccccc21	n	n	n	1.9
CC(C)n1nccc1-c1nnc(NC(=O)C(C)(C)Oc2ccc(Cl)cc2)o1	37	n	n	n
O=C(CCCCC(=O)NNC(=O)CCc1ccccc1)NNC(=O)CCc1ccccc1	n	n	n	2.3
